From PubChem BioAssay
Values without a mark were called inactive. For some assays here: Results with a measured potency or affinity are listed apart. Calls of active or inactive are those of the source. Unless noted, the rule behind the calls is not given here.

Experiments:
[1] = antimalarial activity against Dd2 strain (AID 2302;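 active = growth inhibition above 50% at the single 2 µM test dose, taken to imply half-maximal potency below 2 µM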;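 note: 0% = DMSO untreated growth and 100% = chloroquine plus artemisinin killed control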); details: P. falciparum Dd2 in RBCs, LDH growth readout, 72 h; at 2 µM; stronger effect = higher value
[2] = human hepatoma cell viability loss – ATP luminescence, cytotoxicity control for P. falciparum antimalarial project, primary screen (AID 2303;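 active = inhibition above 50%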;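 note: 0% = DMSO wells and 100% = digitonin-killed cells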); details: HepG2 viability, 24-48 h, at 10 µM, stronger effect = higher value
[3] = biological target: L-lactate dehydrogenase (Plasmodium falciparum (isolate CDC / Honduras)) (UniProt Q27743); assay: PfLDH activity inhibition – cell lysate, 3D7 strain, counter-screen for P. falciparum growth inhibition project (AID 2304);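 note: 0% = vehicle and 100% = reference inhibitor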; details: P. falciparum 3D7 crude extract, LDH APAD/NBT absorbance; at 2 µM; stronger effect = higher value
[4] = inhibition of 3D7 malaria parasite growth – strain 3D7 (AID 2306);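 note: 0% = DMSO wells and 100% = chloroquine plus artemisinin control wells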; details: P. falciparum 3D7 erythrocytic growth, LDH absorbance, 72 h; at 2 µM; stronger effect = higher value
[5] = biological target: Calcium-dependent protein kinase 1 (Plasmodium falciparum (isolate 3D7)) (UniProt P62344); assay: PfCDPK1 kinase inhibitors, biochemical, TCAMS library (AID 1159585; cut-off not given, nearly all actives have IC50 up to about 0.98 µM;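 note: inhibitors leave more ATP so luminescence rises with inhibition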); details: recombinant PfCDPK1, Kinase-Glo ATP depletion luminescence
[6] = biological target: Plasmodium falciparum protein kinase 6 (PK6, PF3D7_1337100) (UniProt Q8IDW1); assay: PfPK6 kinase inhibitors, biochemical, TCAMS library (AID 1159586); details: recombinant PfPK6, Kinase-Glo ATP depletion luminescence
[7] = biological target: Protein kinase 7 (PK7), Plasmodium falciparum 3D7 (PF3D7_0213400) (UniProt Q7YTF7); assay: inhibition of Plasmodium PK7 catalytic activity – biochemical, TCAMS antimalarial set, Kinase-Glo luminescence (AID 1159587); details: recombinant PfPK7, Kinase-Glo ATP depletion luminescence
[8] = biological target: Calcium-dependent protein kinase 4 (Plasmodium falciparum (isolate 3D7)) (UniProt Q8IBS5); assay: PfCDPK4 kinase inhibitors, biochemical, TCAMS library (AID 1159588; cut-off not given, nearly all actives have IC50 up to about 0.91 µM); details: recombinant PfCDPK4, Kinase-Glo ATP depletion luminescence
Sequence of Calcium-dependent protein kinase 4 (Plasmodium falciparum (isolate 3D7)) (Q8IBS5 whole entry, looked up): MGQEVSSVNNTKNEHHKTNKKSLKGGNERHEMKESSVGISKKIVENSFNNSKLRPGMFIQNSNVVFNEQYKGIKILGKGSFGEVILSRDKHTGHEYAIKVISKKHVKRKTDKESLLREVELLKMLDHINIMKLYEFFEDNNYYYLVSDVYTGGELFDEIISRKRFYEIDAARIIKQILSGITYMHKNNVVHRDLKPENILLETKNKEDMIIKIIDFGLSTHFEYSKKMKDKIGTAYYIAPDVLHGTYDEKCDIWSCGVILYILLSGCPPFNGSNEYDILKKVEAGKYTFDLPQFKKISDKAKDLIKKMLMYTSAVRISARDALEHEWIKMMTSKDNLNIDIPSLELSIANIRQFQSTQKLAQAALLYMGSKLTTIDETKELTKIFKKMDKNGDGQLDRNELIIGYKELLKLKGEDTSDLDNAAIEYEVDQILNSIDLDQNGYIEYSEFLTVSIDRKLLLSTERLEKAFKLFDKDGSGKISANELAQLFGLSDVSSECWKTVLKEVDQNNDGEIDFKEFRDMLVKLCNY

Sequence of Plasmodium falciparum protein kinase 6 (PK6, PF3D7_1337100) (Q8IDW1 1-305): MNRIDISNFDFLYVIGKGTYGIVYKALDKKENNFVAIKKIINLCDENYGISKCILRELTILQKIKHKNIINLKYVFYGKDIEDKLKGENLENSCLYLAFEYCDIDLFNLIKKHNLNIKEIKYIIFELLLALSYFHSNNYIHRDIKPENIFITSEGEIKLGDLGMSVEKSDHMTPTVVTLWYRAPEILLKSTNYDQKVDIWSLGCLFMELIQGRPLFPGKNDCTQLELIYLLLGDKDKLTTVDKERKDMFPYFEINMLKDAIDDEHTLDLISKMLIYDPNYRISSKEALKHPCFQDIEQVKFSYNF
Sequence of Protein kinase 7 (PK7), Plasmodium falciparum 3D7 (PF3D7_0213400) (Q7YTF7 1-343): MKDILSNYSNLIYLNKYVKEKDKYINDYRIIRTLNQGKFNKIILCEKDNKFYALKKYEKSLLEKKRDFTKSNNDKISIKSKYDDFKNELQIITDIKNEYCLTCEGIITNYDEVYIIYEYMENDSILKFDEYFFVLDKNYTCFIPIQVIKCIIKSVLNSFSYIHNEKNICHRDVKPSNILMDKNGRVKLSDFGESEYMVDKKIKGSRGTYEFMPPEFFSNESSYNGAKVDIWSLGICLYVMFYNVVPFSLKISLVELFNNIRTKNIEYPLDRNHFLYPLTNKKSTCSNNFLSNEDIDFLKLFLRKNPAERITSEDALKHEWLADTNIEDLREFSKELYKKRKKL
Sequence of Calcium-dependent protein kinase 1 (Plasmodium falciparum (isolate 3D7)) (P62344 whole entry, looked up): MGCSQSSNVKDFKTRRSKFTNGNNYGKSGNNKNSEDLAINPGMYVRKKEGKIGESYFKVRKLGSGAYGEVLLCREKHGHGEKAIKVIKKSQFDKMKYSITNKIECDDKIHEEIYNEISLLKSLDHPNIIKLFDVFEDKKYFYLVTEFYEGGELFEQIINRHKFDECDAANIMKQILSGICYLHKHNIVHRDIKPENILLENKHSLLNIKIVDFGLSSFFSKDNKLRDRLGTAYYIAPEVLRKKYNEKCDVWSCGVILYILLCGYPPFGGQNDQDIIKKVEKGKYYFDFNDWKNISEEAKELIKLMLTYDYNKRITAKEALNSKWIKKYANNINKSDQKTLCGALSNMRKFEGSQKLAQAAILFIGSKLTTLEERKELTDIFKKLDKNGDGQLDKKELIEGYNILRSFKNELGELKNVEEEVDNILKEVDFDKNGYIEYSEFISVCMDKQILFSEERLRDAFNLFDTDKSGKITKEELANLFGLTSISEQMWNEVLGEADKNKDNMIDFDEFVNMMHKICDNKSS
Sequence of L-lactate dehydrogenase (Plasmodium falciparum (isolate CDC / Honduras)) (Q27743 whole entry, looked up): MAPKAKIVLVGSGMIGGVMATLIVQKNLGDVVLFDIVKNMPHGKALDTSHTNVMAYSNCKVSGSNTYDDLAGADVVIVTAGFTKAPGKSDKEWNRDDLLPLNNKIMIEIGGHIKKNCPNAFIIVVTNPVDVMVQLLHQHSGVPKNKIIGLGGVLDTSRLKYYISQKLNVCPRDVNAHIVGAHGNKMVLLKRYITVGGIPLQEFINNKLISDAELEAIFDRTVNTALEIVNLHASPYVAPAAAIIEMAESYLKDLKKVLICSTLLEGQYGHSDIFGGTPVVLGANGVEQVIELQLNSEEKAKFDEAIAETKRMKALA

Compound | growth inhibition [1] | inhibition [2] | inhibition [3] [%] | growth inhibition [4] | outcome [5] | outcome [6] | outcome [7] | outcome [8]
COc1ccc(CN2CCC(NCc3ccc(C(F)(F)F)cc3)CC2)cc1 | -1% | 37% | 2 | 97% (active) | inactive | inactive | inactive | inactive
NC(N)=Nc1ccc(OCCCCCOc2ccc(N=C(N)N)c(Cl)c2)cc1Cl | 92% (active) | 18% | 6 | 92% (active) | inactive | inactive | inactive | inactive
Cc1ccc2nc(-c3cc(-c4ccc(OCc5ccccc5)cc4)cnc3N)[nH]c2c1 | 87% (active) | 33% | 1 | 91% (active) | inactive | inactive | inactive | inactive
CN(C)C(=NCCCCCCN=C(/N=C(/N)Nc1ccc(Cl)cc1)N(C)C)/N=C(/N)Nc1ccc(Cl)cc1 | 98% (active) | 11% | 4 | 97% (active) | inactive | inactive | inactive | inactive
CC(C)(C)c1cc(NC2CC2)nc(-c2ccccn2)n1 | 79% (active) | 7% | -7 | 94% (active) | inactive | inactive | inactive | inactive
CC(=O)Nc1ccc(C(=O)Nc2ccc(-c3cccc(-c4nc5ccccc5[nH]4)c3)cc2)cn1 | 84% (active) | 34% | 2 | 99% (active) | inactive | inactive | inactive | inactive
CC(C)C1=C[C@H]2C[C@]3(C4OCCO4)[C@@H]4CC[C@@H](C)[C@H]4C[C@@]2(COCc2cccc(C#N)c2)[C@]13C(=O)OC(c1ccccc1)c1ccccc1 | 92% (active) | -5% | 8 | 88% (active) | inactive | inactive | inactive | inactive
Cc1ncccc1-c1cccc2c(NC(=O)Nc3ccc4nccc(N5CCN(C)CC5)c4c3)cccc12 | 96% (active) | 19% | -6 | 101% (active) | inactive | inactive | inactive | inactive
COc1ccc(S(=O)(=O)N(CCCN2CCN(C)CC2)Cc2csc(-c3ccc(CNCc4ccccc4)cc3)n2)cc1 | 86% (active) | 10% | 6 | 88% (active) | inactive | inactive | inactive | inactive
COc1cc(NCCCCNc2ccc(Cl)c(Cl)c2)nc2ccccc12 | 68% (active) | 22% | 2 | 100% (active) | inactive | inactive | inactive | inactive
Cc1cc(N2CCCC2)nc(Nc2ccc(NC(=O)c3ccco3)cc2)n1 | 43% | 23% | -3 | 100% (active) | inactive | inactive | inactive | inactive
CCOc1cc(C(=O)NC2CC(C)(C)NC(C)(C)C2)ccc1-c1cc2cc(Cl)c(Cl)cc2[nH]1 | 46% | 37% | -1 | 101% (active) | inactive | inactive | inactive | inactive
CC(C)(C)c1ccc(NC(=O)c2ccc(CN3CCCN(Cc4cccc(O)c4)CC3)cc2)cc1 | 62% (active) | 54% (active) | 1 | 102% (active) | inactive | inactive | inactive | inactive
CC1CCc2c(C(=O)Nc3c(F)cc(F)cc3Br)csc2C1 (stereo not given) | 59% (active) | -1% | 3 | 96% (active) | inactive | inactive | inactive | inactive
Nc1nc(Nc2cccc(O)c2)nc2ccccc12 | 79% (active) | 25% | 4 | 96% (active) | inactive | inactive | inactive | inactive
O=C(Nc1ccc(-c2nc3ccccc3[nH]2)cc1)c1ccc(S(=O)(=O)N2CCCCC2)cc1 | 6% | 23% | 2 | 95% (active) | inactive | inactive | inactive | inactive
COc1ccc(CNc2cc(C)nc3sc4c(c23)CCC2(C4)OCCO2)cc1 | 2% | 4% | -7 | 96% (active) | inactive | inactive | inactive | inactive
CN(C)c1ccc2c(c1)Sc1cc(N(C)C)ccc1N2C(=O)c1cccc(C(=O)O)c1 | 73% (active) | 8% | -3 | 99% (active) | inactive | inactive | inactive | inactive
CCCOc1ccc(C(=O)Nc2nonc2-c2ccc(OC)c(OC)c2)cc1 | 97% (active) | -9% | 5 | 99% (active) | inactive | inactive | inactive | inactive
CCCC(=O)NC(c1ccc(C(C)C)cc1)c1ccc2cccnc2c1O (stereo not given) | 37% | 50% (active) | 0 | 90% (active) | inactive | inactive | inactive | inactive

Compound | growth inhibition [1] | inhibition [2] | inhibition [3] [%] | growth inhibition [4] | outcome [5] | outcome [6] | outcome [7] | outcome [8]
Oc1ccc2c(CNCCc3ccccc3)c(O)ccc2c1CNCCc1ccccc1 | 100% (active) | 24% | -8 | 99% (active) | inactive | inactive | inactive | inactive
NC(=O)NC(=O)C=Cc1ccco1 | -3% | 32% | -7 | 97% (active) | inactive | inactive | inactive | inactive
COc1ccc(NC(=O)[C@H](Cc2ccccc2)Nc2nc(NCCN3CCCC3)ncc2C)cc1 | 9% | 26% | 1 | 89% (active) | inactive | inactive | inactive | inactive
CCc1sc(N2CCC(C)CC2)nc1C(=O)Nc1ccc(F)cc1C(F)(F)F | 65% (active) | 1% | 2 | 94% (active) | inactive | inactive | inactive | inactive
N#Cc1cnc2cc(-c3cnc(CNCCN4CCOCC4)s3)ccc2c1Nc1ccc(Oc2ccccc2)cc1 | 83% (active) | 30% | 2 | 97% (active) | inactive | inactive | inactive | inactive
Cc1[nH]c(C)c(Cc2ccc(Oc3ccc(OC(F)(F)F)cc3)cc2)c(=O)c1Br | 87% (active) | 29% | -1 | 96% (active) | inactive | inactive | inactive | inactive
CCOC(=O)Cn1ccc2c(NCc3ccccc3)nc(C)nc21 | 0% | 64% (active) | -1 | 96% (active) | inactive | inactive | inactive | inactive
Cc1[nH]c(C)c(-c2ccc(OCc3ccc(OC(F)(F)F)cc3)nc2)c(=O)c1Cl | 96% (active) | 3% | -3 | 98% (active) | inactive | inactive | inactive | inactive
CCC(C)c1ccc(Nc2nc(C)cc(N(CC)CCCN3CCCCC3)n2)cc1 (stereo not given) | 83% (active) | 55% (active) | -7 | 101% (active) | inactive | inactive | inactive | inactive
Cc1cc(CN2CC[C@H](NC(=O)c3ccc(Cl)c(Cl)c3)C2)ccc1OCCN1CCNCC1 | 1% | 15% | -1 | 94% (active) | inactive | inactive | inactive | inactive
COc1cc2nc(N3CCN(C(=O)c4ccco4)CC3)nc(NCc3ccccc3)c2cc1OC | 99% (active) | 16% | -5 | 101% (active) | inactive | inactive | inactive | inactive
COc1ccccc1CNC(=O)c1nn(-c2ccc(Cl)cc2)c(=O)c2ccccc12 | 80% (active) | -2% | 6 | 101% (active) | inactive | inactive | inactive | inactive
CC(C)(C)c1ccc(CN2CCCCC(NC(=O)c3cc(-c4ccccc4Cl)cs3)C2)cc1 (stereo not given) | 98% (active) | 3% | -1 | 101% (active) | inactive | inactive | inactive | inactive
CC1(C)N=C(N)NC(Nc2ccc(Cl)cc2)=N1 | -1% | 8% | -2 | 97% (active) | inactive | inactive | inactive | inactive
CN1CCN(CC2(Nc3nccc(NCCc4cn(C)c5ccccc45)n3)CCCCC2)CC1 | 41% | 67% (active) | 2 | 91% (active) | inactive | inactive | inactive | inactive
O=C(/C=C/c1ccc(Cl)c(Cl)c1)NCCCCCN1CCC(CCNC(=O)C2(c3ccc(Cl)cc3)CC2)CC1 | 16% | 96% (active) | -3 | 91% (active) | inactive | inactive | inactive | inactive
CCN(CCCN1CCCCC1)c1cc(C)nc(Nc2cc(Cl)ccc2C)n1 | 37% | 36% | -1 | 99% (active) | inactive | inactive | inactive | inactive
CC(C)C[C@H](Nc1ccnc(NCC2CCCCC2)n1)C(=O)NCCc1ccccc1 | 66% (active) | 10% | 0 | 88% (active) | inactive | inactive | inactive | inactive
CCOc1cc(C(=O)Nc2ccc3nc(N4CCCCC4)cc(C)c3c2)cc(OCC)c1OCC | 2% | 26% | -6 | 100% (active) | inactive | inactive | inactive | inactive
O=C(/C=C/c1ccc(Cl)c(Cl)c1)N1CCC(CN2CCC(Cc3c[nH]c4ccccc34)CC2)CC1 | 13% | 24% | 1 | 98% (active) | inactive | inactive | inactive | inactive
